19 compounds from PubChem BioAssay (NCI) can be followed below.

The panel holds about 79,000 compounds, 15% with a hit somewhere; the sample as a whole holds those more often. Values without a mark were called inactive. Calls of active or inactive are those of the source. Cut-off read from the data, not from the text of the source: active = growth inhibition above about 70%; inactive = the rest.

The nature of test [1]: NCI Yeast Anticancer Drug Screen. Data for the rad50 strain (AID 155).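 Note: 0% = growth of vehicle-only cultures of the same strain.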 Conditions: S. cerevisiae rad50 strain growth inhibition; at 50.0 µM; stronger effect = higher value. A digest of the protocol:
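Inhibition values express reduced yeast growth in compound-treated cultures relative to vehicle-treated controls.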

Test [2] in a line: NCI Yeast Anticancer Drug Screen. Data for the mec2-1 strain (AID 157). The note with it: S. cerevisiae mec2-1 strain, at 50.0 µM, stronger effect = higher value. In a few lines:
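Yeast mec2-1 mutant treated with compound. Readout: growth inhibition vs vehicle controls.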

The nature of test [3]: NCI Yeast Anticancer Drug Screen. Data for the sgs1 mgt1 strain (AID 161).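 Note: 0% = growth of cultures given vehicle only.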 The note with it: S. cerevisiae sgs1 mgt1 strain, at 50.0 µM, stronger effect = higher value. In a few lines:
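Mutant yeast exposed to compound; growth scored against vehicle-only wells.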

Test [4] is described as follows: NCI Yeast Anticancer Drug Screen. Data for the cln2 rad14 strain (AID 165).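 Note: 0% = growth equal to vehicle treated cultures.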 Conditions: S. cerevisiae cln2 rad14 strain, at 50.0 µM, stronger effect = higher value. A digest of the protocol: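 cln2 rad14 yeast strain; compound exposure; growth inhibition read vs vehicle controls.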
Test [5] is described as follows: NCI Yeast Anticancer Drug Screen. Data for the bub3 strain (AID 167). The note with it: S. cerevisiae bub3 mutant strain, at 50.0 µM, stronger effect = higher value. A digest of the protocol: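 Steps: expose the mutant yeast strain to compound; grow alongside vehicle-treated cultures; measure growth; express inhibition against the vehicle cultures.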
A short description of test [6]: NCI Yeast Anticancer Drug Screen. Data for the mlh1 rad18 strain (AID 175). The note with it: S. cerevisiae mlh1 rad18 strain growth inhibition; at 50.0 µM; stronger effect = higher value. A digest of the protocol:
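Yeast w/ defined DNA-repair lesions; compound exposure; growth vs vehicle controls → % inhibition.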

Turning to `Nc1ccccc1C(=O)Nc1ccccn1`, the growth inhibition in test [1] was 4.05%; in test [2], -1.1%; in test [3], 0.5%; in test [4] it was 5.35%; in test [5], 0.45%; in test [6], -6.25%.

For `Cn1c2ccccc2c2[nH]c3ccccc3c(=O)c21`, the growth inhibition in test [1] is 54.5%; in test [2], 16.4%; in test [3] it was -15.1%; in test [4], -8.95%; in test [5], -11.4%; in test [6] it was 28.6%.

Consider `O=c1[nH]c2ccccc2nc1/C=C\NC(=S)Nc1cc(Cl)ccc1Cl`, for which the growth inhibition is -45.5% in test [1]; -32.1% in test [2]; -44.1% in test [3]; -14.8% in test [4]; -30.6% in test [5]; -40.1% in test [6].

Consider `O=C(Nc1cc(Cl)ccc1Cl)C(=O)C(c1cnc2ccccc2n1)[N+](=O)[O-]` (centres undefined), for which the growth inhibition in test [1] was 12.7%; in test [2], 6.3%; in test [3] it was -23.8%; in test [4], 36.1%; in test [5], 34.1%; in test [6], 13.3%.

For `CSc1ncc2c(C#N)c3sc4ccccc4n3c(=O)c2n1`, the growth inhibition in test [1] was 14.8%; in test [2] it was -8.05%; in test [3], 32.4%; in test [4], 12.4%; in test [5], 26.5%; in test [6] it was -21.1%.

Consider `CCCC[Si](C)(C)CCCC`, for which the growth inhibition was -6.35% in test [1]; -5.95% in test [2]; -24.9% in test [3]; -11.2% in test [4]; -2.1% in test [5]; -5.3% in test [6].

As to `Cc1ccc(S(=O)(=O)OCC2C(c3ccccc3)CCC(c3ccccc3)C2COS(=O)(=O)c2ccc(C)cc2)cc1` (centres undefined), the growth inhibition is -5.6% in test [1]; -5.4% in test [2]; -16.1% in test [3]; -28.6% in test [4]; 4.25% in test [5]; 4.45% in test [6].

For `Fc1cccc(-c2nnc(-c3ccccc3)o2)c1`, the growth inhibition was 34.1% in test [1]; 23.1% in test [2]; 28.9% in test [3]; 19.4% in test [4]; 37.8% in test [5]; -1.65% in test [6].

In the case of `CC1(C)CCC[C@@]2(C)C1C[C@H](O)[C@@]1(C)O[C@@](C)([C@H](O)CO)CCC21` (some centres undefined), the growth inhibition in test [1] is 28.6%; in test [2] it was 33%; in test [3] it was 56%; in test [4], 69.1%; in test [5], 29.2%; in test [6] it was 70.9% (active).

With `CCCC(C)(CCC)OC(=O)Nc1cccc2ccccc12`, the growth inhibition in test [1] was -3%; in test [2], -4.2%; in test [3], -4.4%; in test [4], -10.7%; in test [5] it was 6.95%; in test [6] it was 15.2%.

In the case of `COC(=O)/C=C(/C=C1/C(C#N)=C(N)N(c2ccc(Cl)cc2)C1(C)/C(=C/C(=O)OC)C(=O)OC)C(=O)OC` (centres undefined), the growth inhibition in test [1] was -3.15%; in test [2], -11.4%; in test [3], 2.5%; in test [4], 6.95%; in test [5] it was 21.8%; in test [6] it was 10.7%.

As to `N#CC(/C(=N\NC(=O)c1ccncc1)C(=O)Nc1ccc([N+](=O)[O-])cc1[N+](=O)[O-])c1nc(-c2ccc(Br)cc2)cs1` (centres undefined), the growth inhibition is 0.25% in test [1]; -3.75% in test [2]; -15.1% in test [3]; 7.6% in test [4]; 12.9% in test [5]; -7.85% in test [6].

In the case of `COc1cc2c(c(OC)c1OC)CCC1(C)C(=O)NN=C21` (centres undefined), the growth inhibition in test [1] was -18.1%; in test [2], 11.1%; in test [3], 23.5%; in test [4], -1.55%; in test [5] it was 13.7%; in test [6] it was 3.9%.

For the compound `CCc1cccc(CC)c1NC(=O)/C=C/C(=O)O`, the growth inhibition in test [1] is -12.6%; in test [2], 3.45%; in test [3], -4.75%; in test [4], -46.6%; in test [5], -4.2%; in test [6], 4.1%.

`CCC(C)C(C)/C(C)=N/Nc1ccc([N+](=O)[O-])cc1[N+](=O)[O-]` (centres undefined): the growth inhibition in test [1] is 13.7%; in test [2], -10%; in test [3], 0.25%; in test [4] it was -34.9%; in test [5] it was 6.6%; in test [6] it was -26.4%.

`CC(C)C(=O)Nc1ccccc1-c1ccccc1`: the growth inhibition in test [1] was 14.3%; in test [2], -1.45%; in test [3] it was -9.35%; in test [4] it was -1.4%; in test [5] it was 0.05%; in test [6] it was 8.8%.

Regarding `Cc1ccc(CN(C)N=Nc2ccc(C#N)cc2)cc1`, the growth inhibition in test [1] is 2.55%; in test [2], 34.2%; in test [3] it was 45.6%; in test [4] it was 12.1%; in test [5], 65.3%; in test [6] it was 6.7%.

`CN(C)CC(Cc1ccccc1)c1ccccc1` (centres undefined): the growth inhibition in test [1] was -19.9%; in test [2], -10.9%; in test [3] it was -18.6%; in test [4], 7.6%; in test [5], -5.4%; in test [6] it was -17.6%.

Consider `CC1CCCCC[N+]1(C)CCO` (centres undefined), for which the growth inhibition was -8.5% in test [1]; -7.15% in test [2]; -6.25% in test [3]; -30.7% in test [4]; -7.85% in test [5]; -4.8% in test [6].
